Test results taken from PubChem BioAssay (NCATS).
Results filed as inconclusive are left out. Active and inactive are the calls of the source. Unless noted, calls follow the shape of the dose curve; as a rule, active = well fitted curve in the direction sought with a large enough effect; inconclusive = small, poorly fitted or top-dose-only effect, or another doubt; inactive = no such curve, though single readings can be large; an effect the other way counts as inactive or inconclusive.

How the values were obtained:
[1] = target: Cytochrome P450 1A2 (Homo sapiens) (UniProt P05177); experiment: p450-cyp1a2 (AID 410; calls by dose curve; also: potency is read from the fitted curve at half-maximal effect)
Sequence of Cytochrome P450 1A2 (Homo sapiens) (P05177 whole entry, looked up): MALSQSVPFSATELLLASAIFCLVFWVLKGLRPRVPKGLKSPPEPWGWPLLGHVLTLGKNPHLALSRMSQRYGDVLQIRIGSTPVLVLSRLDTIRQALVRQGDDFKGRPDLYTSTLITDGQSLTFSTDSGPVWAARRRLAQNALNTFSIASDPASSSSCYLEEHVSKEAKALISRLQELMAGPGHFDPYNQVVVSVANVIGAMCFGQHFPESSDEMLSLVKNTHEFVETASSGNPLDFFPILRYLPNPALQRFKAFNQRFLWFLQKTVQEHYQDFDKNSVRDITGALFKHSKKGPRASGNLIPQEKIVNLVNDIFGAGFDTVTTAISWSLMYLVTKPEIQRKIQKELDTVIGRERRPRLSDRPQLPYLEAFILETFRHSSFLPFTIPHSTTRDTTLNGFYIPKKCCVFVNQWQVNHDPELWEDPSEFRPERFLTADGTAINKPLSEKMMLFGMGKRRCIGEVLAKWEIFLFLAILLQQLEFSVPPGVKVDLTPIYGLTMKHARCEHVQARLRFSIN
Method in brief: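 Inhibition was calculated relative to 57 uM furafylline (full inhibition). The reaction used human CYP1A2 at 20nM with Luciferin-ME at its Km, 100uM, driven by an NADPH-regenerating system for 60 min at room temperature.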

[2] = target: Glucocorticoid receptor (Homo sapiens) (UniProt P04150); experiment: GR-GFP Redistribution (AID 450;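 active = compounds whose dose series gives a full or clear partial fitted curve of increased nuclear translocation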; also: potency is read from the fitted curve at half-maximal effect); conditions: U2OS GR-GFP nuclear translocation, laser cytometry, 2 h
Sequence of Glucocorticoid receptor (Homo sapiens) (P04150 whole entry, looked up, the tested form may be a part): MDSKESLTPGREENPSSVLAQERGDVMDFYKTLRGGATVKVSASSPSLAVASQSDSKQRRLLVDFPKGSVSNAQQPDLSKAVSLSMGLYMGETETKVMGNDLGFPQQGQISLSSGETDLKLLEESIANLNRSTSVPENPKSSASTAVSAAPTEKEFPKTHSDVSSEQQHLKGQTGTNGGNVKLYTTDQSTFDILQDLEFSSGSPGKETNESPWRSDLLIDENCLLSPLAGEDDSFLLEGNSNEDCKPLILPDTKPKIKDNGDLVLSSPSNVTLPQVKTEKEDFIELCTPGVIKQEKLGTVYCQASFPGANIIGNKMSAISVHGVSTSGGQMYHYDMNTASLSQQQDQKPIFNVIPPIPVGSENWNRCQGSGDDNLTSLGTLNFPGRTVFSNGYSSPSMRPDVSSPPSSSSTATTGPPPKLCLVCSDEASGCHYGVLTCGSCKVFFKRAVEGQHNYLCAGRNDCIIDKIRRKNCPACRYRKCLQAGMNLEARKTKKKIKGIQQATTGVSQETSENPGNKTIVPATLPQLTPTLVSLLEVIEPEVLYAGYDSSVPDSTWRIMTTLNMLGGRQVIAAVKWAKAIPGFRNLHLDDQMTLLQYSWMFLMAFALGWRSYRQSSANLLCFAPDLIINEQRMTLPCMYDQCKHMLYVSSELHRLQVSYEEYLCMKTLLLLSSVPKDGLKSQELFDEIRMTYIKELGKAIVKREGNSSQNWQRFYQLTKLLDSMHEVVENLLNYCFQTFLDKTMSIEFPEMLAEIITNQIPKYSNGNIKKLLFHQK

[3] = target: Glucocorticoid receptor (Homo sapiens) (UniProt P04150); experiment: GR-EFC Redistribution (AID 451; calls by dose curve; also: potency is read from the fitted curve at half-maximal effect); conditions: CHO-K1 GR-EFC translocation, beta-gal luminescence, 2 h
Method in brief: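 Translocation of GR-ED fusion to nuclear EA restores b-gal, read by luminescence after 1 h room-temperature detection. Engineered CHO-K1 biosensor cells, 1,000/well, exposed 2 h at 37 C to titrations up to 46 uM final.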

[4] = target: Mitogen-activated protein kinase 10 (Mus musculus) (UniProt Q61831); experiment: JNK3 AlphaScreen Assay (AID 530; active = well fitted curve in either direction with a large enough effect, not every such curve was filed as active;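 also: kinase came from lysate of stimulated human HepG2 cells; signal reports phosphorylation of biotinylated GST-cJun 1-79 at Ser73 with 10 µM ATP; % is scaled to controls: 0 for no effect and ±100 for the full control effect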)
Method in brief: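 Room-temperature AlphaScreen kinase assay; pre-activated HepG2 lysate as JNK3 source, biotin-GST-cJun(1-79) substrate, 10 uM ATP, compound 15 min preincubation.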

[5] = target: Cytochrome P450 3A4 (Homo sapiens) (UniProt P08684); experiment: qHTS Assay for Activators of Cytochrome P450 3A4 (AID 885); also: nearly all actives have a fitted effect of over 65% in size
Sequence of Cytochrome P450 3A4 (Homo sapiens) (P08684 whole entry, looked up): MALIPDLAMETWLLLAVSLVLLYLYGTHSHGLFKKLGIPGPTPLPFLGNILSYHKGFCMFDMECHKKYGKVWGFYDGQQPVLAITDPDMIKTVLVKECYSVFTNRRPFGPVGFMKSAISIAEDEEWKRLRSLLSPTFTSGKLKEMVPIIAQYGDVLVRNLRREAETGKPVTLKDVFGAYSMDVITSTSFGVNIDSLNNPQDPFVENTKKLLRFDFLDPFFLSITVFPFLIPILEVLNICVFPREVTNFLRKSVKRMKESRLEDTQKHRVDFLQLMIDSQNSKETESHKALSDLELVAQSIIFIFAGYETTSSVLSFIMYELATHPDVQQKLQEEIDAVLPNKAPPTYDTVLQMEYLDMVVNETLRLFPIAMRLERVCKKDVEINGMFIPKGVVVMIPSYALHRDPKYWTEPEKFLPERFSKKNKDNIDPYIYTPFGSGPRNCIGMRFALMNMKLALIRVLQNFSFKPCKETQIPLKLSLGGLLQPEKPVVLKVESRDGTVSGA
Method in brief: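 Steps: enzyme/substrate mix dispensed; compound added, 10 min RT; NADPH regeneration solution added, 60 min RT; luciferin detection buffer stops reaction; 20 min later luminescence measured.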

[6] = target: Ubiquitin carboxyl-terminal hydrolase 1 (Homo sapiens) (UniProt O94782); experiment: Inhibitors of USP1/UAF1: Pilot qHTS (AID 504865);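 also: rhodamine fluorescence freed from ubiquitin-rhodamine substrate followed over time; top concentration of the series differs between compounds; % is scaled to controls: 0 for no effect and ±100 for the full control effect; nearly all actives have a fitted effect of over 35% in size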
Sequence of Ubiquitin carboxyl-terminal hydrolase 1 (Homo sapiens) (O94782 whole entry, looked up): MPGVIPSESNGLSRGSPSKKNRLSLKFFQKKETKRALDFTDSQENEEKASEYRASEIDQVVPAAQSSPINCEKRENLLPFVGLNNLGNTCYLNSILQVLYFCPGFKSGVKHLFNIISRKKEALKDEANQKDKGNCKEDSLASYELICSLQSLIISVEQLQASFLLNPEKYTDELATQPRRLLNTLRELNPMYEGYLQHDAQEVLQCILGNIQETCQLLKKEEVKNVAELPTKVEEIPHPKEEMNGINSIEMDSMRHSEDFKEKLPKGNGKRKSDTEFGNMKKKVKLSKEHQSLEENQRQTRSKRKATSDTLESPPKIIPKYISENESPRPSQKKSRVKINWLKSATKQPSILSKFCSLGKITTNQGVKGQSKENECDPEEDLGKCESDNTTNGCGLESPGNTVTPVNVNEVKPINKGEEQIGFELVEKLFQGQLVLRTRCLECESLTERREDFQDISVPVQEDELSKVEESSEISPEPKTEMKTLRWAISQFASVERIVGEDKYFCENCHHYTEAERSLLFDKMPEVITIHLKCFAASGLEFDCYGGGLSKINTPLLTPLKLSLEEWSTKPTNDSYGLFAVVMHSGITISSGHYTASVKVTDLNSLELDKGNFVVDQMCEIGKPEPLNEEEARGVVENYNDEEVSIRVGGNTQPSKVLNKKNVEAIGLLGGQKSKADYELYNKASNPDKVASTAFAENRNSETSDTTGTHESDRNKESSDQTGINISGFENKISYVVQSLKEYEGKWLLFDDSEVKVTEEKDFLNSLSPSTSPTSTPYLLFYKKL
Method in brief: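 Kinetic fluorescence assay: 1nM USP1/UAF1, 15 min compound preincubation, then 150nM Ub-Rho; 480/540 nm.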

[7] = target: DNA dC->dU-editing enzyme APOBEC-3G (Homo sapiens) (UniProt Q9HC16); experiment: qHTS for inhibitors of Vif-A3G interactions: Validation (AID 588379); also: 0% is about no effect
Sequence of DNA dC->dU-editing enzyme APOBEC-3G (Homo sapiens) (Q9HC16 whole entry, looked up): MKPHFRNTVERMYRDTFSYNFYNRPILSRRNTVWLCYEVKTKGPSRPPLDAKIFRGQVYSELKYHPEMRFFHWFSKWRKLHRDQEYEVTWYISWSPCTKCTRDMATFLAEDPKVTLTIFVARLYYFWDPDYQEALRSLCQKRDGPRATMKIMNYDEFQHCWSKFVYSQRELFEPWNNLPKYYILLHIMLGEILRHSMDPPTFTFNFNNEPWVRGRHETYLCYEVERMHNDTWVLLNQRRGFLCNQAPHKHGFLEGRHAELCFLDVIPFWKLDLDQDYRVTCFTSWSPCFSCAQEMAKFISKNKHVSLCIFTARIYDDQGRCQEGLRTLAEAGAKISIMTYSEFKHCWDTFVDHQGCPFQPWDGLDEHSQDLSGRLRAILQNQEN
Method in brief: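 HeLa cells stably expressing Vif and A3G-eYFP, 700 cells/well, incubated overnight at 37 deg C, then exposed to compound overnight at 37 deg C. Inhibition of Vif-mediated degradation read as increased yellow fluorescence (Ex 488/Em 500-530) by laser-scanning cytometry.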

[8] = system: Zika virus NS2B-NS3 protease; experiment: Primary screen GU AMC qHTS for Zika virus inhibitors (AID 1347154);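 also: 0% = no-inhibitor control and -100% = no-enzyme control; nearly all actives have a fitted effect of over 70% in size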
Method in brief: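 Fluorogenic AMC-substrate cleavage by noncovalent NS2B-NS3 protease complex (25 nM, pH 8.0 Tris buffer with Tween 20) followed for 15 minutes at room temperature (~20% conversion). Percent inhibition from ex340/em450 signal change, fitted by 4-parameter Hill equation.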

[9] = Primary qHTS for small molecule stabilizers of the endoplasmic reticulum resident proteome: Secreted ER Calcium Modulated Protein (SERCaMP) assay (AID 1508630); also: % is scaled to controls: 0 for no effect and ±100 for the full control effect
Method in brief: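 GLuc-SERCaMP-expressing SH-SY5Y cells, pretreated 16 h with compound, are challenged with thapsigargin to empty ER calcium stores; after 4 h, coelenterazine is added directly to the medium and luminescence is imaged.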

[10] = target: Cytochrome P450 3A4 (Homo sapiens) (UniProt P08684); experiment: qHTS Assay for Inhibitors and Substrates of Cytochrome P450 3A4 (AID 884); also: % is scaled to controls: 0 for no effect and ±100 for the full control effect; nearly all actives have a fitted effect of over 50% in size
Method in brief: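 20 nM human CYP3A4 with 25 uM Luciferin-PPXE (at KM) in 200 mM KPO4, preincubated 10 min with compound; NADPH regeneration started a 60 min RT reaction. Luciferin detected by luminescence, normalized to 57 uM ketoconazole as full inhibition.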

[11] = Confirmation and Secondary Assay for Modulators of Hemoglobin Beta Chain Splicing at IVS2 654 locus (AID 910);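 also: HeLa cells stably carrying EGFP split by mutant beta-globin IVS2-654 intron; per-well total GFP intensity by laser scanning cytometry after 2-day treatment; % of control where 0% means no effect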
Method in brief: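 Readout: per-well total peak green fluorescence (488 nm ex, 500–520 nm em) from objects 5–250 µm, reflecting correct splicing of an EGFP-654 reporter. Compounds were applied for 2 days at 37 °C to overnight-plated HeLa EGFP-654 cells; controls were DMSO and 500 nM IVS2-654 PNA.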

[12] = Confirmation and Secondary Assay for Modulators of Hemoglobin Beta Chain Splicing at IVS2 705 locus (AID 930);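 also: HeLa cells stably expressing the EGFP-705 splicing reporter; % of control where 0% means no effect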
Method in brief: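 HeLa cells stably carrying EGFP interrupted by mutant beta-globin IVS2-705 intron (CMV-driven) were seeded at 500 cells/well, treated next day with compound for 2 days at 37C; corrected splicing restores EGFP, read as total peak GFP intensity per well.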

[13] = qHTS Assay for Lipid Storage Modulators (AID 1519; calls by dose curve; as to activity change, negative = inhibition: % is scaled to controls: 0 for no effect and ±100 for the full control effect); conditions: Drosophila S3 cells, BODIPY lipid droplet/cell ratio, laser cytometry, cells loaded with oleic acid
Method in brief: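 Cells seeded at 5,000 per well were treated with compounds over a concentration series and loaded with oleic acid (400 uM, as added). Lipid droplet fluorescence (488 nm excitation, 500-530 nm channel) was read by laser-scanning cytometry and normalized to 20 uM Triacsin C.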

Clc1ccc(C2=CCC[C@H]3CC[C@@H]2N3)cn1
active: Potency [1] 15.8 µM
inactive: Potency [2] > 46 µM | Potency [3] > 46 µM | outcome [4] | Potency [5] | Potency [6] | Potency [7] | Potency [8] | Potency [9]

c1cncc(C2CCCCN2)c1 (configuration not stated)
20.8%: max response ([13]; measured here: lipid channel max response)
15%: max response ([13]; measured here: cell count channel max response)
inactive: Potency [10] | Potency [11] | outcome [12] | activity change, negative = inhibition ([13]; at 57.5 µM (top of the series)) 4.14% | Potency [8] | Potency [9]
